Test results from PubChem BioAssay (Tox21).
Records with an inconclusive call do not appear. Active and inactive are the calls of the source. Unless noted, calls come from the whole dose curve; as a rule, active = well fitted curve in the direction sought with a large enough effect in the repeat runs; inconclusive = weak or mixed curves; inactive = no such curve, though single readings can be large; an effect the other way counts as inactive or inconclusive.

What was measured:
[1] = A CellTox Green Cytotoxicity Assay to monitor cytotoxicity in HepG2 cells - 8 hour (AID 1224890); conditions: CellTox Green fluorescence; series mostly up to 76.8 µM; note: nearly all actives have a fitted effect of over 45% in size
Method in brief: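 Using 1536-well format, dye-containing HepG2 suspension was seeded, allowed 5 h at 37 C/5% CO2, dosed by pintool with compounds, positive and negative controls, and imaged for fluorescence across 40 h.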

[2] = qHTS assay to identify small molecule antagonists of the estrogen receptor alpha (ER-alpha) signaling pathway using the BG1 cell line in the presence of 0.1 nM 17-beta-estradiol - cell viability counter screen (AID 1259241); conditions: VM7Luc4E2 (BG1) viability, CellTiter-Fluor protease, 22 h, 0.1 nM estradiol agonist added; series mostly up to 92.4 µM; note: nearly all actives have a fitted effect of over 40% in size
Method in brief: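 Cells were plated and left 24 hr, compounds in DMSO were pinned in, 17beta-estradiol was added to 0.1 nM final, and after 22 hr CellTiter-Fluor reagent was added for 30 min before fluorescence was read.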

[3] = qHTS assay to identify small molecule antagonists of the androgen receptor (AR) signaling pathway using the MDA cell line in the presence of 0.5 nM R1881 - cell viability counter screen (AID 1259242); conditions: MDA-kb2 viability, CellTiter-Fluor protease fluorescence, 16 h; series mostly up to 92.4 µM; note: nearly all actives have a fitted effect of over 45% in size
Method in brief: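 Viability of MDA-kb2 cells was multiplexed with the luciferase AR readout; after 16 hr with compounds and R1881 at 0.5 nM final, CellTiter-Fluor fluorescence was recorded.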

[4] = qHTS assay to identify small molecule phospholipidosis (PLD) inducers (AID 1259344; active = well fitted curve in the direction sought with a large enough effect; an effect the other way counts as inactive or inconclusive); conditions: HepG2 phospholipidosis, LipidTOX Red imaging, 24 h; series mostly up to 38.3 µM
Method in brief: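 Quantitative HTS in HepG2: compound plus LipidTOX Red dye for 24 h, paraformaldehyde fixation with Hoechst 33342, widefield high-content imaging; amiodarone as positive and DMSO as negative control.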

[5] = qHTS assay to identify small molecule HDAC inhibitors (AID 1259364); conditions: HCT-116 HDAC-Glo I/II luminescence, 2 h; series mostly up to 92.4 µM;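 note: wild-type HCT-116 cells with endogenous class I/II HDAC activity; top concentration of the series differs between compounds; nearly all actives have a fitted effect of over 45% in size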
Method in brief: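 Read-out: luminescence of HDAC-Glo I/II reagent, 30 min RT, reflecting class I/II deacetylase activity in whole HCT-116 cells pre-exposed 2 h to DMSO-dissolved compounds.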

[6] = qHTS assay to identify small molecule HDAC inhibitors - cell viability counter screen (AID 1259365); conditions: HCT-116 viability, CellTiter-Glo ATP luminescence, 2 h; series mostly up to 92.4 µM; note: nearly all actives have a fitted effect of over 50% in size
Method in brief: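 Counter screen in wild-type HCT-116 cells: compounds dissolved in DMSO are pin-transferred onto overnight-plated cells and left 2hr at 37C. ATP-based CellTiter-Glo luminescence then measures viable cells.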

[7] = qHTS assay to identify small molecule agonists of the sonic hedgehog signaling (Shh) pathway - cell viability counter screen (AID 1259366); conditions: NIH/3T3 Gli1-Luc viability, CellTiter-Fluor, 24 h; series mostly up to 92.4 µM; note: nearly all actives have a fitted effect of over 50% in size
Method in brief: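 Cells are plated at 2,000 per well and left 4hr at 37C, 5% CO2 before compound addition. After 23hr of treatment, CellTiter-Fluor reagent is added for 1hr at 37C and fluorescence is measured.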

[8] = qHTS assay to identify small molecule antagonists of the sonic hedgehog signaling (Shh) pathway - cell viability counter screen (AID 1259367); conditions: NIH/3T3 Gli1-Luc viability, CellTiter-Fluor, 24 h; series mostly up to 92.4 µM; note: nearly all actives have a fitted effect of over 55% in size
Method in brief: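 Seed 3T3 Gli1-Luc cells at 2,000 per well; incubate 4 hr; add compound in DMSO, then conditioned medium; incubate at 37C with 5% CO2; add CellTiter-Fluor after 23 hr; read fluorescence 1 hr later.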

[9] = target: Estrogen receptor (Homo sapiens) (UniProt P03372); experiment: qHTS assay to identify small molecule antagonists of the estrogen receptor alpha (ER-alpha) signaling pathway using the BG1 cell line in the presence of 0.1 nM 17-beta-estradiol (AID 1259244); conditions: VM7Luc4E2 (BG1) ERE-luciferase, antagonist mode, 0.1 nM E2, 22 h; series mostly up to 92.4 µM; note: nearly all actives have a fitted effect of over 50% in size
Method in brief: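 Estradiol at 0.1 nM (final) stimulates the endogenous ER-alpha of VM7Luc4E2 cells carrying an ERE-driven luciferase; compounds are co-incubated 22 h at 37C and luciferase output quantified by luminescence.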
% is set by controls: 0 for no effect and ±100 for the full control effect.

Chain of Estrogen receptor (Homo sapiens) (P03372 whole entry, looked up): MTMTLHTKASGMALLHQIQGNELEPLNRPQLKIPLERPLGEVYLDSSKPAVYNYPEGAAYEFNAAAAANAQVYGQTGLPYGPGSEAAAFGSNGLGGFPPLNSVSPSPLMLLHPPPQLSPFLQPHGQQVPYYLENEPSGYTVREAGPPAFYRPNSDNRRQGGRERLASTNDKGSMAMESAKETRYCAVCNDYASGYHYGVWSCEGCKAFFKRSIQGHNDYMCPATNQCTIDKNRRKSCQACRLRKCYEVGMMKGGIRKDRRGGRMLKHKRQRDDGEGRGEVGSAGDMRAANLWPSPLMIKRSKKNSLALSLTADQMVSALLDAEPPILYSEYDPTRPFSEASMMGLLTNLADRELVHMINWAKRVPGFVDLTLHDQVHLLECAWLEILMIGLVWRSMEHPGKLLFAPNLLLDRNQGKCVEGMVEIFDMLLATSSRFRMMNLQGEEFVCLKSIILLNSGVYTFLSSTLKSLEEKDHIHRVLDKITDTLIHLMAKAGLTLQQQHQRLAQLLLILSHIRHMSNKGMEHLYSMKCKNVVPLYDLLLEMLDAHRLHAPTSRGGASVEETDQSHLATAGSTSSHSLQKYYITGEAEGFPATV

NC(=O)Cc1cccc(C(=O)c2ccccc2)c1N
inactive: Potency [1] | Potency [2] | outcome [3] | PLD induction [4] -0.295% [at 7.66 µM] | Potency [5] | outcome [6] | Potency [7] | Potency [8]

CCCCCCOc1ccc(N)cc1
inactive: Potency [1] | Potency [2] | outcome [3] | Potency [9] | outcome [6] | Potency [7] | Potency [8]

O=c1[nH]cnc2c1ncn2[C@@H]1O[C@H](CO)[C@@H](O)[C@H]1O
inactive: Potency [1] | Potency [2] | outcome [3] | outcome [4] | Potency [5] | outcome [6] | Potency [7] | Potency [8]

CC(C)O
inactive: Potency [1] | Potency [2] | outcome [3] | outcome [4] | Potency [5] | outcome [6]

CC/C=C\CCOC(=O)C(C)C
inactive: Potency [1] | Potency [2] | outcome [3] | Potency [9] | Potency [5] | Potency [7] | Potency [8]

CCCCCCCOC(=O)CCC
inactive: Potency [1] | Potency [2] | outcome [3] | Potency [9] | Potency [5] | Potency [7] | Potency [8]

CCCCC(CC)COC(=O)COc1cc(Cl)c(Cl)cc1Cl (configuration not stated)
inactive: Potency [1] | Potency [2] | outcome [3] | Potency [5] | outcome [6] | Potency [7] | Potency [8]

C=CC1CO1 (configuration not stated)
inactive: Potency [1] | Potency [2] | outcome [3] | Potency [5] | outcome [6] | Potency [7] | Potency [8]

CC(C)C(=O)OC/C=C/c1ccccc1
inactive: Potency [1] | Potency [2] | outcome [3] | Potency [5] | outcome [6] | Potency [7]

O=[N+]([O-])c1nccn1CO[C@@H](CO)[C@H](O)CO
inactive: Potency [1] | Potency [2] | outcome [3] | outcome [4] | Potency [5] | outcome [6] | Potency [7] | Potency [8]

CC(C)=CCCC(C)CCOC=O (configuration not stated)
inactive: Potency [1] | Potency [2] | outcome [3] | Potency [5] | outcome [6] | Potency [7]
